Assay results: PubChem BioAssay (EPA / NIEHS)
The source made the active and inactive calls. Rule for the calls: active = hit-call score of the fitted dose curve at least 0.9, where 1 is the maximum; inactive = score below 0.9.

Each compound was assayed on DNA damage-inducible transcript 3 (DDIT3), DDIT3 (gene 1649) (assay: LTEA_HepaRG_DDIT3: Life Technologies and Expression Analysis (LTEA) Assay for DNA damage-inducible transcript 3 (DDIT3) using HepaRG (AID 2283488)). Conditions: mRNA level, 48 h; actives raise or lower the signal.
Protocol: LTEA_HepaRG is a cell based, multiplexed-readout assay that uses HepaRG, a human liver cell line, with measurements taken at 48 hours after chemical dosing on a 96-well plate.LTEA_HepaRG_DDIT3 is one of 102 assay component(s) measured in the LTEA HepaRG cell culture assay. It is a marker of Oxidative Stress.Data from the assay component LTEA_HepaRG_DDIT3 was analyzed into 1 endpoint. This assay endpoint, LTEA_HepaRG_DDIT3, was analyzed with bidirectional fitting relative to DMSO as the negative control and baseline of activity. Using a type of inducible reporter, measures of mRNA induction for gain or loss-of-signal activity can be used to understand regulation of transcription factor activity. To generalize the intended target to other relatable targets, this assay endpoint is annotated to the dna binding intended target family, where the subfamily is basic leucine zipper.
A total of 1060 chemcials from the ToxCast library were tested in eight-point concentration-response experiments. Cell culture and cytotoxicity assays were conducted at Thermo Fisher Scientific's Custom Services facility (Madison, WI). A single lot of human HepaRG cells (Thermo Fisher Scientific, Frederick, MD) was used for the cell culture experiments. 96-well format collagen type I coated plates of human HepaRG cells were prepared using established methods. Briefly, cryopreserved HepaRG cells were thawed, plated at a density of approximately 100,000 cells/well in HepaRG Thaw, Plate, and General Purpose media (HPRG770, Thermo Fisher Scientific), and incubated for 48 hours. 0.5% DMSO was selected as vehicle control to balance the requisite need of DMSO in HepaRG cultures to maintain differentiation (for example, baseline metabolism, proportions of hepatocytes vs. cholangiocytes), while enabling further hepatic receptor pathway activation (for example, PXR and CAR) in response to chemical exposure. 48 hours after plating, the culture medium was replaced with HepaRG Serum-Free Incudtion Media. Cells were exposed to each test chemical in duplicate and maintained in CO2 incubators for another 48 hours. Chemical plates were thawed to room temperature and 200x concentrations of treatment groups were prepared. 8-point conentration-reponse curves were made with the highest exposure at 100 uM, followed by half-log dilutions, all in 0.5% DMSO. Each test plate contained variouse controls, induction positive controls (1mM phenobarbital), cytotoxicity positive controls ([…] aflatoxin B1), vehicle controls (0.5% DMSO), and total lysis controls (0.5% DMSO). Cell morphology images were taken using an Essen IncuCyte FLR automated microscope, with six 96-well plates imaged in about 24 minutes. Images were captured and exported and JPEG files. Spent culture media was transfered to black-well plates for the LDH assay, and remaining media was sorted at -80 C for later use. Cells were treated with RLT buffer and frozen until shipped for gene expression analysis. Total RNA was isolated from the cell suspension in 75 uL of Buffer RLT (Qiagen, Germantown, MD 20874) by Quintiles/Expression Analysis (Durham, NC) using a custom isolation procedure. Total RNA from each plate well was transferred to a preamplification plate. Fluidigm's 96.96 Dynamic ArrayTM (Fluidigm, Amsterdam, the Netherlands) technology was used for gene expression analyses by quantitative reverse transcription polymerase chain reaction (qRT-PCR, performed by Quintiles/Expression Analysis, Durham, NC)89. Standard TaqManTM Assays (Applied Biosystems/ThermoFisher Scientific, Foster City, CA) were used to assess the expression of 93 genes selected based on their selectivity and sensitivity to important hepatic receptors known to be modulated by environmental chemicals; importance in human hepatocyte functionality; and hepatotoxicity. […]
`CC(C)(C)c1ccc(O)c(C(C)(C)C)c1` was tested, and the outcome was “inactive”.
`c1ccc2c(c1)Cc1ccccc1-2` was tested, and the outcome was “inactive”.
For `OC1CCCCC1`, the outcome was “inactive”.
For `CN(C)C=O`, the outcome was “inactive”.
For `O=c1c(-c2ccc(O)cc2)coc2cc(O)ccc12`, the outcome was “inactive”.
In the case of `C[C@@H]1C[C@H]2[C@@H]3CCC4=CC(=O)C=C[C@]4(C)[C@@]3(F)[C@@H](O)C[C@]2(C)[C@@]1(O)C(=O)COP(=O)(O)O`, the outcome is reported as “inactive”.
In the case of `Cc1cc(CCN2CCN(c3nsc4ccccc34)CC2)cc2c1NC(=O)CC2(C)C`, the AC50 is reported as 71.9 µM (active).
For `CCCCC(CC)COC(=O)CCCCC(=O)OCc1ccccc1` (stereo not given), the outcome was “inactive”.
`O=C(O)c1ccccc1C(c1ccc(O)cc1)c1ccc(O)cc1` was tested, and the outcome was “inactive”.
For `CC(C)CCCCCCOC(=O)CCCCC(=O)OCCCCCCC(C)C`, the outcome was “inactive”.
In the case of `CCCCCCCC(=O)O`, the outcome is reported as “inactive”.
`CN1CCN(c2ccccc2/C=C2\SCCN(c3ccc(Cl)c(Cl)c3)C2=O)CC1` was tested, and the AC50 was 50 µM (active).
With `Cc1cc(C)c(O)c(C)c1` the outcome was “inactive”.
For `CCCCCCCCCCCCc1ccccc1S(=O)(=O)O`, the AC50 was 62.1 µM (active).
With `OCCC(F)(F)C(F)(F)C(F)(F)C(F)(F)C(F)(F)C(F)(F)C(F)(F)C(F)(F)F` the outcome was “inactive”.
In the case of `CCN(CC)CCNc1ccc(CNC=O)c2sc3ccc(OC)cc3c(=O)c12`, the outcome is reported as “inactive”.
In the case of `CCCCCCC(=O)O`, the outcome is reported as “inactive”.
For `NC(=O)N(O)[C@@H]1C=C[C@H](Oc2cccc(Oc3ccc(F)cc3)c2)C1`, the AC50 was 35.1 µM (active).
For `CCCCCCCCCCCCN1CCCC1=O`, the outcome was “inactive”.
`CCCCOCCO` was tested, and the outcome was “inactive”.
In the case of `C=C(C)C(=O)OCCC(F)(F)C(F)(F)C(F)(F)C(F)(F)C(F)(F)C(F)(F)F`, the outcome is reported as “inactive”.
`ClC1=C(Cl)C(Cl)(Cl)C(Cl)=C1Cl` was tested, and the outcome was “inactive”.
`CCCCC(CC)COC(=O)CCCCC(=O)OCC(CC)CCCC` (stereo not given) was tested, and the outcome was “inactive”.
With `COCC(C)OCC(C)O` (stereo not given) the outcome was “inactive”.
With `CCOC(=O)CC(O)(CC(=O)OCC)C(=O)OCC` the outcome was “inactive”.
For `CCc1nn(C2CCCCC2)c2cc(C3(C#N)CCC(C(=O)O)CC3)ccc12` (stereo not given), the AC50 was 77.5 µM (active).
For `Nc1cccc2c(N)cccc12`, the outcome was “inactive”.
With `O=[N+]([O-])c1ccc(O)cc1` the outcome was “inactive”.
`CCCCCCCCCCCCCCCS(=O)(=O)Oc1ccccc1` was tested, and the outcome was “inactive”.
In the case of `c1ccc2c(c1)ccc1ccccc12`, the outcome is reported as “inactive”.
`CCC(C)(C)C1CCC(O)CC1` (stereo not given) was tested, and the outcome was “inactive”.
`CC(C)(C)c1cccc(C(C)(C)C)c1O` was tested, and the AC50 was 12.2 µM (active).
With `CN1CCC[C@H]1c1cccnc1` the outcome was “inactive”.
With `Cc1oc(-c2ccccc2)nc1CCOc1ccc(C[C@H](Nc2ccccc2C(=O)c2ccccc2)C(=O)O)cc1` the AC50 was 14.1 µM (active).
With `OCCC(F)(F)C(F)(F)C(F)(F)C(F)(F)C(F)(F)C(F)(F)F` the outcome was “inactive”.
`CCCOc1sc(C(=O)N2CCC(c3cc(CN)ccc3F)CC2)c(C)c1Br` was tested, and the outcome was “inactive”.
With `NC(=O)N1C(=O)C(C(=O)c2cc(Cl)cs2)c2cc(F)c(Cl)cc21` (stereo not given) the AC50 was 22.9 µM (active).
`CCCCCCCCOC(=O)CCCCCCCCC(=O)OCCCCCCCC` was tested, and the outcome was “inactive”.
In the case of `CCc1ccc(CCOc2ccc(CC3SC(=O)NC3=O)cc2)nc1` (stereo not given), the AC50 is reported as 91.3 µM (active).
In the case of `CC#C[C@]1(O)CC[C@H]2[C@@H]3CCC4=CC(=O)CCC4=C3[C@@H](c3ccc(N(C)C)cc3)C[C@@]21C`, the AC50 is reported as 29.2 µM (active).
